The list is not random: actives were taken first. Their share in the collection is about 18%.
TDP1 cell noCPT: qHTS for Inhibitors of human tyrosyl-DNA phosphodiesterase 1 (TDP1): qHTS in cells in absence of CPT. DT40 Tdp1-/- hTDP1 cells, no CPT, ATP luminescence, 48 h. Potency, µM (top dose mostly 46.2 µM), for inactives: at the highest dose activity change, negative = growth inhibition, actives largely listed as inhibitors. 420,000 compounds, 15% hits. AID 686978, 2013; further: potency means the concentration at half of the fitted maximal effect; nearly all actives have a fitted effect of over 55% in size
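Cells were dispensed at 400 per well, compounds added by pin tool, plates incubated ≥48 hr at 37 °C, then CellTiter-Glo added for 30 min at room temperature before luminescence reading. Line: DT40 Tdp1-/- complemented with hTDP1; camptothecin omitted.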
IL-1B inflam inh: qHTS for Inhibitors of Inflammasome Signaling: IL-1-beta AlphaLISA Primary Screen; AID 743279, 2014; THP-1 LPS/ATP IL-1B secretion, AlphaLISA, 16 h; stronger effect = lower value; 360,000 compounds, 4.7% hits; activity change, % at 57.5 µM; in the data active means activity change below about -50%; inconclusive means mostly about -30% to -49%
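Secreted IL-1B measured by AlphaLISA bead assay after 16 h compound exposure of THP-1 cells; compounds (final up to 57.5 uM) added 1 h before LPS (250 ng/mL) and ATP (1.25 mM) stimulation; lower signal means less secretion.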
CtBP-E1A inh: qHTS Assay for Inhibitors of the CtBP/E1A Interaction; 340,000 compounds, 0.49% hits; AID 651724, 2012; AlphaScreen GST-E1A/His-CtBP binding, 1536-well; stronger effect = lower value; activity change, % (no concentration beside the values); in the data active means activity change below about -65%; inconclusive means mostly about -30% to -63%
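Protein mix (5X: 125 nM each GST-E1A, His-CtBP) was incubated with pinned compound 2 h at 37 deg C in dark, in 50 mM Tris pH 8.0 buffer with 300 mM NaCl. Glutathione donor and nickel acceptor beads followed; AlphaScreen signal read after 1 h.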
Six1-Eya2 blk: qHTS Assay for Inhibitors of the Six1/Eya2 Interaction. Homeobox protein SIX1 (Homo sapiens) + Protein phosphatase EYA2 (Homo sapiens), …. AlphaScreen GST-Six1/His-Eya2 binding, biochemical; stronger effect = lower value. activity change, % (test concentration not listed). 360,000 compounds, 0.56% hits. AID 651725, 2012; in the data active means activity change below about -65%; inconclusive means mostly about -30% to -63%
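Compounds are tested against tagged Six1 and Eya2 proteins bridged by glutathione donor and nickel acceptor beads; after a one-hour incubation at 37 °C without light, AlphaScreen emission is recorded.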
DT40 TDP1 CPT: qHTS for Inhibitors of human tyrosyl-DNA phosphodiesterase 1 (TDP1): qHTS in cells in presence of CPT; 420,000 compounds, 12% hits; AID 686979, 2013; chicken DT40 Tdp1-/-;hTDP1 cells + 20 nM CPT, ATP luminescence, 48 h; Potency, µM (highest dose often 46.2 µM), for inactives: at the highest dose activity change, negative = growth inhibition, hits mostly inhibitors; further: potency means the concentration at half of the fitted maximal effect; nearly all actives have a fitted effect of over 55% in size
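Chicken DT40 Tdp1-/- cells stably complemented with human TDP1 were seeded at 400 cells/well in medium containing 20 nM camptothecin, exposed to pin-transferred compounds, and grown at 37 °C for at least 48 hr. Viability was read as ATP luminescence.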
TDP1 inh: qHTS Assay for Inhibitors of Tyrosyl-DNA Phosphodiesterase (TDP1); 350,000 compounds, 0.28% hits; AID 485290, 2010; Potency, µM (top dose mostly 130 µM), for the others: at the highest dose activity change, negative = inhibition, actives largely listed as inhibitors; recombinant TDP1, AlphaScreen DNA substrate cleavage; Tyrosyl-DNA phosphodiesterase 1 (Homo sapiens), Q9NUW8; further: potency means the concentration at half of the fitted maximal effect; nearly all actives have a fitted effect of over 40% in size
Target sequence (Q9NUW8 whole entry, looked up): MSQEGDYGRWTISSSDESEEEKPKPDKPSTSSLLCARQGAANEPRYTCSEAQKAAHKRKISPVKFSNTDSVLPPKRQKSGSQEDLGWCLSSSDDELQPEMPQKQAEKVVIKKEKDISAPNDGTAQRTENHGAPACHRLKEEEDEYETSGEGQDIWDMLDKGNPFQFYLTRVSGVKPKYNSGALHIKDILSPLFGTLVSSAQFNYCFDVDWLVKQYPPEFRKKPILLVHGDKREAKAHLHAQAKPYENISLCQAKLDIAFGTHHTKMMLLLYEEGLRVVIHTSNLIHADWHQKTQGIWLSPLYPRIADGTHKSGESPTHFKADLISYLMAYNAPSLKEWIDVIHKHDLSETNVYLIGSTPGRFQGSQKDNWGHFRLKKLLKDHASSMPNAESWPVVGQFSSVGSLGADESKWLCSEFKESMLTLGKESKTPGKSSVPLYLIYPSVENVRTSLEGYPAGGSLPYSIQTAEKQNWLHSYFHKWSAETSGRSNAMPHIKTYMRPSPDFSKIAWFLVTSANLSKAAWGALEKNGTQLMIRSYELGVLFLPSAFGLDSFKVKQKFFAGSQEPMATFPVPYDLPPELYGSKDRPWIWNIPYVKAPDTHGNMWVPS
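E. coli-derived human Tdp1, 1 nM final. Cpd preinc 15 min RT; substrate 15 nM final, 5 min RT; AS bead mix 10 ug/ml final, 10 min RT. Signal loss = tyrosine-FITC cleavage. No-enzyme wells = max signal.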
Active calls of the source: *; ? = inconclusive; nt = not tested or not shown; [ ] = dose if it differs, or a comment. Unless noted, the call rests on the fitted dose curve; in most records, active means well fitted curve in the direction sought with a large enough effect; inconclusive means small, poorly fitted or top-dose-only effect, or another doubt; inactive means no such curve, though single readings can be large; an effect the other way counts as inactive or inconclusive. On the % scale 0 is the no-effect control and ±100 the full control effect.

SMILES	TDP1 cell noCPT	IL-1B inflam inh	CtBP-E1A inh	Six1-Eya2 blk	DT40 TDP1 CPT	TDP1 inh
COC(=O)c1ccc(CSC2=NC[C@@H]3[C@@H]4C(=O)N(Cc5ccccc5)C(=O)[C@@H]4[C@](C)(C(=O)OC)N23)cc1	16.4µM*	17.8	2.7	-0.6	?	0.4%[56.1 µM]
C/C(=N\NC(=O)C(=O)Nc1cc(Cl)ccc1Cl)c1ccncc1	21.9%	3.1	-14.0	10.6	6.9%	2.2%
Cc1n[nH]c(=S)n(/N=C/c2ccccn2)c1=O	-27.6%	18.9	-86.9*	-78.9*	?	5.2%
O=C(CC1(O)C(=O)Nc2ccccc21)c1cccc(-n2cccc2)c1 (centres undefined)	4.9%	-7.0	-16.5	-3.0	-9.0%	0.0%
C/C(CC1CC(C)OC1=O)=N\NC(N)=S (centres undefined)	15.0%	22.2	nt	6.8	-11.2%	-4.4%
CN1CCC2(CC1)N=C(c1ccc(F)cc1)C(=S)N2C(=O)c1ccccc1	11.6µM*	0.0	0.5	3.6	7.31µM*	8.2%
COCC(=O)N(CCN(C)C)Cc1cc2cc3c(cc2nc1Cl)OCO3	14.5%	0.0	2.6	-0.4	-0.5%	4.9%
CCc1ccc(NC(=O)CC2C(=O)N(c3ccc(C)cc3)C(=O)N2C2CCCC2)cc1 (centres undefined)	20.6µM*	nt	nt	nt	?	1.3%
COCCNC(=O)/C(C#N)=C/c1cc(C(C)C)c(OC)cc1C	?	-71.0*	-18.7	-23.3	?	6.0%
Cc1ccc(-n2nnc(-c3nccn3C)n2)cc1	20.6µM*	10.8	2.7	3.2	23.1µM*	3.8%
Cc1cc(C(F)(F)F)nn1Cc1n[nH]c(=S)n1Cc1ccccc1	-5.7%	?	-14.4	-17.0	-2.7%	2.4%
O=C(C[N+]1(CC#Cc2ccccc2)CCOCC1)c1ccc(Cl)cc1	?	-11.4	0.0	-1.0	?	-2.5%
CC1CC=CC2C1C(=O)N(Cc1ccccc1)C2c1ccc(F)c(-c2ccc(N(C)C)cc2)c1 (centres undefined)	nt	nt	nt	nt	nt	20.3%
COc1ccccc1CNC(=O)c1cnc(N2CCCC2)nc1C	?	nt	nt	nt	?	1.2%
CCOc1ccc(-c2cc3nc(C4CCN(C(=O)OC(C)(C)C)CC4)c(C(=O)Nc4cccc(Cl)c4C)cn3n2)cc1	14.6µM*	nt	nt	nt	18.4µM*	9.0%
OCC1CCCN(c2nc(CN3CCCCC3)nc3scc(-c4ccccc4)c23)C1 (centres undefined)	?	-5.9	-2.2	-0.8	14.6µM*	-2.7%
Cc1cc(C)n2nc(SCCOc3ccc(F)cc3)nc2n1	-14.2%	-18.8	?	?	-1.4%	-2.7%
COc1ccc(NC(=O)CSc2ncnc3c2cnn3Cc2ccccc2)cc1	-24.7%	8.7	6.8	-1.5	?	5.1%
Cc1nc2c(C)[n+](CC(=O)c3ccccc3)ccc2n1C	-21.6%	70.9	nt	8.5	7.5%	4.2%
Cc1ccc(Cn2c(NCCc3ccccc3)nc3c2c(=O)n(C)c(=O)n3C)cc1	8.2µM*	?	0.5	0.6	6.51µM*	9.1%
Cc1ccc(N=C2NC(=O)/C(=C/c3cccn3C)S2)c(C)c1	6.51µM*	-20.9	-29.1	?	?	9.4%
COc1ccc(CCNC(=O)c2cc(-c3ccccc3)c(N3CCOCC3)s2)cc1OC	16.4µM*	-11.3	-11.5	-24.8	20.6µM*	nt
COc1ccc(C)cc1Nc1n[n+](-c2ccccc2)c(-c2cc([N+](=O)[O-])cc(OC)c2O)s1	?	7.0	3.3	-7.1	20.6µM*	nt
CCOC(=O)c1cc(-c2ccccc2)nn1Cc1cc(CC)no1	-22.7%	3.3	19.4	33.9	?	nt
CCC(CO)Oc1cc(NC(=O)c2ccccc2)c2ncn(C(C)C)c2c1 (centres undefined)	?	-16.1	1.6	-5.0	?	-16.7%
SMILES	TDP1 cell noCPT	IL-1B inflam inh	CtBP-E1A inh	Six1-Eya2 blk	DT40 TDP1 CPT	TDP1 inh
CC(=O)Nc1ccc(NC(=O)CSc2ncnn2-c2ccccc2)cc1	2.8%	9.8	3.9	0.2	-15.9%	1.9%
O=S1(=O)N=C(N(CCO)/N=C/c2ccc(Cl)cc2)c2ccccc21	?	-15.4	nt	?	-24.3%	nt
CC1=C(C(=O)N2CCCC(CCC(=O)NCc3ccc(F)c(F)c3)C2)OCCO1 (centres undefined)	-27.2%	18.2	9.2	-11.5	?	6.0%
O=[N+]([O-])c1ccccc1C1Nc2cccc3cccc(c23)N1	?	-65.9*	2.2	-25.4	7.31µM*	7.9%
CC(C)C(=O)NC(=S)Nc1ccc(S(=O)(=O)N(C)Cc2ccccc2)cc1	18.4µM*	19.2	-6.7	-5.9	?	3.1%
COc1ccc(OCc2ccc(-c3nc(C#N)c(NCc4cccnc4)o3)o2)cc1	18.4µM*	nt	nt	nt	?	10.9%
COc1ccc(OC)c2c(/C=C/c3c[nH]c4ccccc34)ccnc12	?	nt	nt	nt	-111.0%	nt
CC(NC(=O)/C=C/c1ccc(Br)cc1)c1ccccc1 (centres undefined)	?	-4.0	0.2	9.8	16.4µM*	-1.1%
CCOC(=O)C1=CCN(S(=O)(=O)c2cccc(Cl)c2)C1c1ccc(C)cc1 (centres undefined)	?	25.0	16.3	10.1	-13.5%	nt
COc1cccc(N2C(=O)C(CC(=O)Nc3ccccc3)N(C3CCCCC3)C2=O)c1 (centres undefined)	-24.8%	-4.0	0.9	3.4	-8.1%	-4.0%
Nc1nc(N)nc(-c2ccccc2O)n1	-13.8%	?	-11.9	-0.3	0.6%	8.8%
COc1ccc(-c2cc3nc(C)c(CCC(=O)N4CCN(c5ccc(F)cc5)CC4)c(C)n3n2)c(OC)c1	16.4µM*	nt	nt	nt	23.1µM*	9.2%
